This experiment relates to Leishmania donovani. The experiment is described as follows: Leishmania intramacrophage assay. It is filed as functional, organism-based. The arrangement: scale not given: in the data most compounds retested in dose-response had high values.

In all, about 69,000 compounds went through this assay and about 1,000 (1.4%) showed an effect of 50% or more. The sample as a whole holds a higher share of strong results than the screen did.

On to `Cc1ccc(CN2CCc3c(COCC4CC4)nn(C)c3C2)s1.O=C(O)C(F)(F)F`, for which, for the setting “30.3 µM, […]”, the “Percent Effect” value stood at 25.61%.
Regarding `COCc1nn(C(C)C)c2c1CCN(Cc1ccc(C)s1)C2.O=C(O)C(F)(F)F`, the “Percent Effect” value (30 µM, 30.03 µM) is 26.5%.
For `Cc1ccc(CN2CCCn3nnc(COCCN(C)C)c3C2)s1.O=C(O)C(F)(F)F.O=C(O)C(F)(F)F`, the “Percent Effect” value (30.3 µM, […]) is recorded as 66.44%.
On the same count and under the same terms, in the case of `Fc1ccc(CN2CCCn3nnc(COCC4CC4)c3C2)cc1.O=C(O)C(F)(F)F` it was -0.08958%; in that of `O=C(O)C(F)(F)F.c1csc(CN2CCCn3cnc(COCC4CC4)c3C2)n1`, 26.9%; in that of `O=C(O)C(F)(F)F.c1csc(CN2CCCn3nnc(COCC4CC4)c3C2)n1`, 52.28%.
As to `O=C(O)C(F)(F)F.c1cnc(NCc2nnn3c2CN(Cc2ccco2)CCC3)nc1`, the “Percent Effect” value (30.3 µM, […]) is listed as -8.13%.
Regarding `Cc1ccc(CN2CCc3c(COC(C)C)nn(C)c3C2)s1.O=C(O)C(F)(F)F`, the “Percent Effect” value (30.3 µM, […]) was 54.88%.
With `Cc1ccc(CN2Cc3nnn(C)c3C(COCCN(C)C)C2)s1.O=C(O)C(F)(F)F.O=C(O)C(F)(F)F` (stereo not given), the “Percent Effect” value (30 µM, 30.03 µM) turned out to be 25.22%.
As to `O=C(O)C(F)(F)F.c1ccc(CN2CCCn3nnc(Cn4cccc4)c3C2)nc1`, where the note is “30.3 µM, […]”, the “Percent Effect” value was -22.64%.
Same read-out and setting: with `O=C(O)C(F)(F)F.c1ccc(CN2CCCn3nnc(CNc4ncccn4)c3C2)nc1` the figure was 67.35%.
For the compound `Cc1ccc(CN2CCCn3nnc(COCC4CC4)c3C2)s1.O=C(O)C(F)(F)F`, the “Percent Effect” value (30 µM, 30.03 µM) came to 16.69%.
Turning to `Cc1ccccc1CN1C[C@@H]2CC[C@H](C1)N(CC1CCC1)C2=O`, under “30.3 µM, […]”, the “Percent Effect” value was determined as 6.524%.
The same measure, in the same setting: with `COCc1noc(CN2C[C@H](C3CC3)[C@@H](N(C)C)C2)n1` the figure was 0.8667%; with `COCCOCCNS(=O)(=O)C1CS(=O)(=O)c2ccccc21` (stereo not given), -2.938%.
Still for that read-out and setting: in the case of `O=C(Nc1ccc(F)cc1)C1CNCCN1C(=O)CCc1cccnc1` (stereo not given) it was 21.52%.
On to `CC1CN(C)CCN1C(=O)c1ccn(-c2ccc(F)cc2)n1` (stereo not given), for which the “Percent Effect” value (30 µM) came out at 12.79%.
As for `CN(CCN1CCCCCC1)C(=O)c1cc(CN2CCCC(O)C2)on1` (stereo not given), the “Percent Effect” value (30.3 µM, […]) turned out to be 28.93%.
The same measure, in the same setting: with `COc1cccc2c1OCCCN(Cc1ccc(C(N)=O)c(=O)[nH]1)C2` the figure was 18.01%.
Same read-out and setting: with `COc1c(CNCc2ccccc2CN2CCOCC2)c(C)nn1C` the figure was 15.12%.
The same measure, in the same setting: in the case of `O=C(CN1CCc2cncnc2C1)NC1CCCCNC1=O` (stereo not given) it was 3.811%; in that of `Cn1cc(CN2C[C@@H]3COC[C@]3(COCC3CC3)C2)cn1.O=C(O)C(F)(F)F`, 35.55%; in that of `Cc1nc(COC[C@@]23CCC[C@@H]2CN(Cc2cnn(C)c2)C3)cs1`, 33.3%.
For the compound `Cn1cc(CN2C[C@H]3CCC[C@@]3(COCC3CC3)C2)cn1.O=C(O)C(F)(F)F`, the “Percent Effect” value (30.3 µM, […]) is reported as 55.4%.
Same read-out and setting: with `O=C(O)C(F)(F)F.O=C1N(c2ccsc2)CCC12CCCN(CC1CC1)C2` (stereo not given) the figure was 57%; with `COCCN1CCCC2(CCN(c3ccsc3)C2=O)C1.O=C(O)C(F)(F)F` (stereo not given), -19.62%.
For `CN(C)C(=O)CN1CCCC2(CCN(c3ccsc3)C2=O)C1.O=C(O)C(F)(F)F` (stereo not given), the “Percent Effect” value (30 µM, 30.03 µM) is -2.413%.
In the case of `Cc1ccoc1C(=O)N1C[C@@H](OCC2CC2)[C@H]2OCCC[C@H]21`, under “30.3 µM, […]”, the “Percent Effect” value came out at 18.9%.
On to `COc1cccc(CN(C)C(C)C(=O)Nc2nc(C)c(C)s2)c1` (stereo not given), for which, where the note is “30.3 µM, […]”, the “Percent Effect” value worked out at 51.15%.
On the same count and under the same terms, in the case of `Cc1nc(NC(=O)C(C)N(C)Cc2ccc3c(c2)OCO3)sc1C` (stereo not given) it was 11.52%.
The same measure, in the same setting: in the case of `Cc1nc(NC(=O)C(C)N(C)Cc2cccc(C#N)c2)sc1C` (stereo not given) it was -18.76%; in that of `CCN(CC)C1CCN(C(=O)NCc2cccc(-n3ccnc3)c2)C1` (stereo not given), 23.85%; in that of `Cl.O=C(O)C1(Cc2cccc(-c3cccs3)c2)CCCNC1` (stereo not given), 29.13%.
Same read-out and setting: in the case of `Cl.O=C(N1CCCC1)C1(Cc2ccc(-c3cccs3)cc2)CCNC1` (stereo not given) it was 86.38%.
In the case of `Cl.O=C(O)C1(Cc2ccc(-c3cccs3)cc2)CCNC1` (stereo not given), the “Percent Effect” value (30.3 µM, […]) was found to be 44.48%.
With `O=C(NCc1cc[nH]n1)NCC(O)c1ccc(F)cc1F` (stereo not given), the “Percent Effect” value (30 µM, 30.03 µM) worked out at 9.759%.
On to `O=C(c1cnccn1)N1CCCC(C2=Nc3ccccc3S(=O)(=O)N2)C1` (stereo not given), for which, where the note is “30.3 µM, […]”, the “Percent Effect” value is reported as -20.53%.
As for `O=C1CCC(=O)N1c1nn(Cc2cccc(F)c2)cc1Cl`, the “Percent Effect” value (30.3 µM, […]) is listed as -1.051%.
The same measure, in the same setting: with `CC(C)CN1CC(C(=O)NCCNc2ncccn2)CC1=O` (stereo not given) the figure was 7.647%; with `COCC(=O)N1CCCn2c(CN3CCCC3)nnc2C1`, 44.76%; with `COCC(=O)N1CCCn2c(CN3CCCC3=O)nnc2C1`, 51.47%.
In the case of `COCC(=O)N1CCCn2c(CN3CCCCC3)nnc2C1.O=C(O)C(F)(F)F`, for the setting “30 µM, 30.03 µM”, the “Percent Effect” value was -9.377%.
Still for that read-out and setting: in the case of `CCOc1ccc(C(=O)NS(=O)(=O)c2cncc(Br)c2)cc1OC` it was 20.52%.
In the case of `CCOCCN(CCOCC)c1nc(C)nc2sccc12`, for the setting “30.3 µM, […]”, the “Percent Effect” value stood at 93.26%.
On the same count and under the same terms, with `CCCN(CCOC)c1nc(C)nc2sccc12` the figure was 19.01%; with `COCCN(Cc1sccc1C)c1nc(C)nc2sccc12`, 13.95%.
With `Cc1nnc(SCCNC(=O)Cn2cnc3ccccc3c2=O)s1`, the “Percent Effect” value (30.3 µM, […]) is given as 15.09%.
Still for that read-out and setting: with `COc1cc(N2CCC3(CCN(Cc4csc(C)n4)C3=O)C2)ncn1.O=C(O)C(F)(F)F` (stereo not given) the figure was 55.45%.
Same read-out and setting: with `COc1cc(N2CCC3(CCN(Cc4csc(C)n4)C3)CC2)ncn1.O=C(O)C(F)(F)F` the figure was 30.69%.
Same read-out and setting: in the case of `Cc1cnc(N2CCC3(CCN(Cc4csc(C)n4)C3=O)C2)nc1.O=C(O)C(F)(F)F` (stereo not given) it was 19.08%.

These data come from ChEMBL document CHEMBL3988442, “University of Dundee, Small-Polar-MMV Screening Library” (2021).
